Records with an inconclusive call do not appear. Where a call stands in place of a potency, no number is given. Values without a mark were called inactive. Calls of active or inactive are those of the source. Calls come from the whole dose curve; as a rule, active = well fitted inhibition curve with a large enough effect; inconclusive = small, poorly fitted or top-dose-only effect; inactive = no such curve, though single readings can be large or run the other way. Where a SMILES comes first, the peptide text is derived from it. [ ]: non-standard residue; d: D form. PhLac = O=C(O)[CH](O)Cc1ccccc1; NMeV = CN[CH](C(=O)O)C(C)C
Tests used:
[1] = tested on: Zika virus NS2B-NS3 protease (unlinked complex); assay: Primary screen GU Rhodamine qHTS for Zika virus inhibitors: Unlinked NS2B-NS3 protease assay (AID 1347159); note: nearly all actives have a fitted effect of over 60% in size
Outline: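 Compounds, tested up to 114 microM, were incubated for 15 minutes with 25 nM unlinked NS2B-NS3 protease at pH 8.0. Cleavage of 1.5 microM Rhodamine110 substrate was then followed by fluorescence for 15 minutes.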

[2] = tested on: Zika virus NS2B-NS3 protease (linked construct); assay: Primary screen NINDS Rhodamine qHTS for Zika virus inhibitors (AID 1347160); note: nearly all actives have a fitted effect of over 55% in size
Outline: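 Percent inhibition, normalized to uninhibited and enzyme-free controls, is fitted to a 4-parameter Hill equation. Fluorescence change comes from a 15-min cleavage of 1.5 microM bis-peptide Rhodamine110 substrate by 25 nM linked NS2B-NS3 at room temperature.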
Potency is the fitted concentration of half-maximal effect.

Row | Structure (SMILES) | Potency [1] | Potency [2] | activity change, negative = inhibition [1] | activity change, negative = inhibition [2]
1 | CC(C)CC(=O)O[C@@H]1OC=C(CO[C@@H]2O[C@H](CO[C@@H]3O[C@H](CO)[C@@H](O)[C@H](O)[C@H]3O)[C@@H](O)[C@H](O)[C@H]2O)[C@H]2C[C@H](O)[C@@H](CO)[C@@H]12 | inactive | inactive |  | 
2 | O=C(O)c1n[nH]c2c1C[C@H]1C[C@@H]21 | inactive | inactive |  | 
3 | CC(=O)OC1C(O)CC(O[C@@H]2O[C@H](CO)[C@@H](O)[C@H](O)[C@H]2O)C2CCC3C(=O)OC(c4ccoc4)CC3(C)C21 (some centres not stated) | inactive | inactive |  | 
4 | CC(=O)OC(CSC1CCC(=O)OC(C)CCC(=O)C1)C(=O)O (configuration not stated) | inactive | inactive |  | 
5 | CON(C)C(=O)N1N=C(c2cc(F)ccc2F)S[C@@]1(CCCN)c1ccccc1 | inactive | inactive |  | 
6 | OCC1=CC[C@@H]2C=CO[C@@H](O[C@@H]3O[C@H](CO)[C@@H](O)[C@H](O)[C@H]3O)[C@H]12 | inactive | inactive |  | 
7 | COC12CC3C(C(C)C1=CC(=O)O2)C(O)C(OC(C)=O)C1C(C)(C)C(OC(C)=O)CCC31C (configuration not stated) | inactive | inactive |  | 
8 | COC(=O)C12C(=O)C(C)=C(O)C1(C)C(C)=CC1C34CCC(OC3=O)C(C)(C)C4CCC12C (configuration not stated) | inactive | inactive |  | 
9 | O=C1C[C@@H](c2ccc(O)cc2)Oc2cc(O)ccc21 | inactive | inactive |  | 
10 | C/C=C1\[C@H](O[C@@H]2O[C@H](CO)[C@@H](O)[C@H](O)[C@H]2O)OC=C(C(=O)OC)[C@H]1CC(=O)OC | inactive | inactive |  | 
11 | O=S(=O)(NC1CCNCC1)c1cc(S(=O)(=O)c2ccccc2)ccc1C(F)(F)F | inactive | inactive |  | 
12 | C=C1CCC(OC(C)=O)C2(C)CC3(O)OC(=O)C(C)=C3CC12 (configuration not stated) | inactive | inactive |  | 
13 | CC(C)=CCC[C@](C)(O[C@@H]1O[C@H](CO[C@@H]2OC[C@@H](O)[C@H](O)[C@H]2O)[C@@H](O)[C@H](O)[C@H]1O)[C@H]1CC[C@]2(C)[C@@H]1[C@H](O)C[C@@H]1[C@@]3(C)CC[C@H](O[C@@H]4O[C@H](CO)[C@@H](O)[C@H](O)[C@H]4O[C@@H]4O[C@H](CO)[C@@H](O)[C@H](O)[C@H]4O)C(C)(C)[C@@H]3CC[C@]12C | inactive | inactive |  | 
14 | Cc1cn2c(N)c(Cl)cc(C(=O)NCC3CCN(CC(C)C)CC3)c2n1 | inactive | inactive |  | 
15 | CC(C)CNC(=O)/C=C/CCCCc1ccc2c(c1)OCO2 | inactive | inactive |  | 
16 | C=C1CC[C@H]2[C@@](C)(CCC[C@@]2(C)C(=O)O)[C@@H]1CCC(C)CCO (some centres not stated) | inactive | inactive |  | 
17 | Cc1cc(O)cc(Oc2cc(C)c(C(=O)O)c(O)c2)c1 | 14.1 µM (active) | 17.8 µM (active) |  | 
18 | c1ccc(C(OC2CCN(CCCc3nn[nH]n3)CC2)c2ccccc2)cc1 | inactive | inactive |  | 

Row | Structure (SMILES) | Potency [1] | Potency [2] | activity change, negative = inhibition [1] | activity change, negative = inhibition [2]
19 | CCn1nnnc1NCc1ccc(C(C)C)cc1 | inactive | inactive |  | 
20 | CC(=O)[C@@H]1CC[C@]2(C(=O)O)CC[C@]3(C)C(CCC4[C@@]5(C)CC[C@H](O)C(C)(C)C5CC[C@]43C)C12 (some centres not stated) | inactive | inactive |  | 
21 | CC(=O)O[C@@H]1[C@H](O[C@@H]2OC[C@](O)(CO)[C@H]2O)[C@@H](O[C@@H]2O[C@@H](C)[C@H](O)[C@@H](O)[C@H]2O)[C@H](OC(=O)[C@]23CCC(C)(C)C[C@H]2C2=CCC4[C@@]5(C)C[C@H](O)[C@H](O[C@@H]6O[C@H](C(=O)O)[C@@H](O)[C@H](O)[C@H]6O)[C@@](C)(C(=O)O)C5CC[C@@]4(C)[C@]2(C)CC3)O[C@@H]1C (some centres not stated) | inactive | inactive |  | 
22 | CC(C)(O)C1CCC2(C)C3C(O)C4C(C13)C42CO (configuration not stated) | inactive | inactive |  | 
23 | O=c1ccn(C2OC(CO)C(O)C2O)c(=O)[nH]1 (configuration not stated) | inactive | inactive |  | 
24 | C[C@@H]1CC[C@]2(C(=O)O)CC[C@]3(C(=O)O)C(=CCC4[C@@]5(C)CC[C@H](O[C@@H]6O[C@@H](C)[C@H](O[C@@H]7O[C@H](CO)[C@@H](O)[C@H](O)[C@H]7O)[C@@H](O)[C@H]6O)C(C)(C)C5CC[C@]43C)C2[C@H]1C (some centres not stated) | inactive | inactive |  | 
25 | CC1(C)O[C@]23C[C@H]1C[C@H](OC(=O)c1ccoc1)[C@]2(C)[C@@H](OC(=O)c1ccoc1)CCC3(C)O (some centres not stated) | inactive | inactive |  | 
26 | C/C=C(\C)C(=O)O[C@@H](C)[C@H]1CC[C@]2(O)C3CCC4C[C@@H](OC5CC(OC)C(OC6CC(OC)C(OC7CC(OC)C(OC8OC(C)C(OC9OC(CO)C(O)C(O)C9O)C(OC)C8O)C(C)O7)C(C)O6)C(C)O5)CC[C@]4(C)C3[C@H](O)[C@@H](O)[C@]12C (some centres not stated) |  |  | -1.05% [at 19.1 µM] | 6.1% [at 10.7 µM]
27 | CC1NC(=O)CNC(=O)C(C(C)C)NC(=O)C2CCCN2C(=O)C(C(C)C)NC(=O)C(Cc2c[nH]c3ccccc23)NC1=O (configuration not stated) (cyclo(GAWVPV); configuration not given here) | inactive | inactive |  | 
28 | CCc1cc2c(=O)c(-c3nc4ccccc4s3)coc2c(CN2CCCCC2)c1O | 12.6 µM (active) | inactive |  | 
29 | CC[C@H](/C=C/[C@@H](C)[C@H]1CC[C@H]2[C@@H]3CC=C4C[C@@H](O)CC[C@]4(C)[C@H]3CC[C@]12C)C(C)C |  |  | 1.47% [at 11.5 µM] | 7.22% [at 4.91 µM]
30 | OC[C@H]1O[C@@H](OC(CCCCc2ccc(O)cc2)CCc2ccc(O)cc2)[C@H](O[C@@H]2OC[C@](O)(CO)[C@H]2O)[C@@H](O)[C@@H]1O (some centres not stated) | inactive | inactive |  | 
31 | CC(=O)OCCC(C)CCC1C(C)(O)CCC2C(C)(C)CCCC21C (configuration not stated) | 8.91 µM (active) | 11.2 µM (active) |  | 
32 | C[C@@H]1O[C@@H](O[C@H]2[C@H](O[C@H]3CC[C@@]4(C)C(CC[C@]5(C)C4CC=C4[C@@H]6CC(C)(C)CC[C@]6(C(=O)O)CC[C@]45C)[C@]3(C)CO)OC[C@H](O)[C@@H]2O)[C@H](O)[C@H](O[C@@H]2OC[C@@H](O)[C@H](O)[C@H]2O)[C@H]1O (some centres not stated) | inactive | inactive |  | 
33 | O=C(/C=C/c1ccc(O)cc1)OC[C@]12O[C@H]1[C@@H](O)[C@@H]1C=CO[C@@H](O[C@@H]3O[C@H](CO)[C@@H](O)[C@H](O)[C@H]3O)[C@@H]12 | inactive | inactive |  | 
34 | CC(C)C(C(=O)N1CCCC1C(=O)O)N(C)C(=O)C(O)Cc1ccccc1 (configuration not stated) (H-[PhLac]-[NMeV]-Pro-OH; configuration not given here) | inactive | inactive |  | 
35 | CNC(=O)Nc1ccc(OC)c(NC(=O)NC(=O)c2cc(F)c(F)cc2Cl)c1 | inactive | inactive |  | 
36 | N[C@@H](CC(=O)N1CCn2c(nnc2C(F)(F)F)C1)Cc1[nH]nc2c(F)c(F)ccc12 | inactive | inactive |  | 

Reference: PubChem BioAssay (NCATS)
